In PubChem BioAssay one finds composite z-score and z-score data, which are given here for 17 compounds.

The source made the active and inactive calls. Unless noted, how the calls were made is not given here.

For assay [1], the system named is XIP peptide (Xip251-270) binding. Nature of the assay: small-molecule binders of XIP peptide, primary screen, biochemical, small-molecule microarray, fluorescence 635/667 nm, 0.1 µg/mL protein (AID 1182). The conditions noted are these: fluorescent protein binding, 635 nm, higher = more signal, called active from +8 up or from −8 down.
The subject of the next assay is XIP peptide (Xip251-270). Nature of the assay: small-molecule binders of XIP peptide, primary screen, biochemical, small-molecule microarray, fluorescence 635/667 nm, 0.5 µg/mL protein (AID 1183). The conditions noted are these: small-molecule microarray binding, fluorescence 635 nm; higher = more signal.
A short description of assay [2]: Plasmodium falciparum growth inhibition, primary screen, strain 3D7, DAPI fluorescence, 100 nL (AID 1184).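 Further: parasites grown inside human red blood cells in medium with human serum.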 The conditions noted are these: P. falciparum 3D7 growth, 3 d, higher = more signal.
Assay [3] has as its target Homeobox protein Hox-A13 (Mus musculus) (UniProt Q62424). Nature of the assay: inhibitors of HoxA13-DNA binding, primary screen, biochemical, fluorescence polarization, labeled oligonucleotide (AID 1185). The conditions noted are these: 15 min, higher = more signal, called active from +8 up or from −8 down.
The nature of assay [4]: inhibitors of hydroxyurea-induced Chk1 phosphorylation, primary screen, imaging, HeLa, phospho-Chk1 antibody, percent positive cells (AID 1186). The conditions noted are these: hydroxyurea-induced phospho-Chk1 immunofluorescence imaging, higher = more signal.
The nature of assay [5]: inhibitors of hydroxyurea-induced Chk1 phosphorylation, primary screen, imaging, HeLa, phospho-Chk1 nuclear intensity (AID 1187). The conditions noted are these: hydroxyurea-induced phospho-Chk1 immunofluorescence imaging, higher = more signal.

Sequence of Homeobox protein Hox-A13 (Mus musculus) (Q62424 whole entry, looked up): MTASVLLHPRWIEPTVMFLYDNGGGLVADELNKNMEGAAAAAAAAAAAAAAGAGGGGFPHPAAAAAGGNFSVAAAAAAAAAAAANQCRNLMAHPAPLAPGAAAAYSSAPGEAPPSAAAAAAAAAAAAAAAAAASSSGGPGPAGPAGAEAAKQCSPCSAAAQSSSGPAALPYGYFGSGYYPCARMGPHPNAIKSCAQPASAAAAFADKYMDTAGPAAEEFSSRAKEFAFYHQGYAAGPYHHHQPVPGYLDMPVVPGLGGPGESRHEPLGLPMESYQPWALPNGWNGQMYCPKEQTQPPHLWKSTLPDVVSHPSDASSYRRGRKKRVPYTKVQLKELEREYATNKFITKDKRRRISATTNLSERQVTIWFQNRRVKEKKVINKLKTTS

For the compound `COC(=O)[C@@]1(Cc2ccc(F)cc2)[C@@H]2[C@@H](CC(=O)[C@H]2CC(=O)C(=O)N2CCCC2)CN1C(=O)c1ccccc1`, the composite z-score in assay [1] is 0.112 (inactive); in the assay with XIP peptide (Xip251-270), 0.663. The z-score in assay [2] is -1.44; in assay [3] it was -2.66 (inactive); in assay [4], 0.853 (inactive); in assay [5] it was 1.01 (inactive).
As for `O=C(Nc1cc(Br)ccc1C(=O)NCc1cccc(O)c1)c1ccccc1`, the composite z-score in assay [1] was 2.11 (inactive); in the assay on XIP peptide (Xip251-270), 0.597. Also, the z-score in assay [2] is -0.64; in assay [3], -0.429 (inactive); in assay [4] it was 0.0071 (inactive); in assay [5], -0.27 (inactive).
On to `COC(=O)C(CC#Cc1ccc2c(c1)[C@]1(C(=O)N2)[C@H](c2ccccc2OCCO)N2[C@H](c3ccccc3)[C@H](c3ccccc3)OC(=O)[C@H]2[C@@H]1C(=O)Nc1nc2ccccc2s1)C(=O)OC`, for which the composite z-score in assay [1] is 1.32 (inactive); in the assay on XIP peptide (Xip251-270), 0.727. Further, the z-score is -2 in assay [2], 0.787 (inactive) in assay [3], -0.0918 (inactive) in assay [4] and -0.269 (inactive) in assay [5].
Turning to `COC(=O)c1c(CC[C@@H](CO)NC(=O)N[C@@H](C)Cn2cc(C3(O)CCCC3)nn2)oc(C(C)=O)c1C(=O)OC`, the composite z-score in assay [1] is -0.0616 (inactive); in the assay with XIP peptide (Xip251-270) it was 0.407. In addition, the z-score in assay [2] is -2.04; in assay [3], -1.93 (inactive); in assay [4] it was 1.1 (inactive); in assay [5], 0.929 (inactive).
On to `NC(=O)NCC#Cc1ccc2c(c1)[C@]1(C(=O)N2)[C@H](c2ccc(O)cc2)N2[C@H](c3ccccc3)[C@H](c3ccccc3)OC(=O)[C@H]2[C@@H]1C(=O)NC[C@H](O)c1ccccc1`, for which the composite z-score in assay [1] is -0.0884 (inactive); in the assay on XIP peptide (Xip251-270), -0.294. The z-score in assay [2] was -0.547; in assay [3] it was -0.93 (inactive); in assay [4] it was -0.186 (inactive); in assay [5], -0.151 (inactive).
With `CCCCCCCCCCC(O)C1C=CC2C(=O)NC(=O)C2N1Nc1ccccn1` (configuration not stated), the composite z-score was -0.0785 (inactive) in assay [1] and -0.0706 in the assay with XIP peptide (Xip251-270). In addition, the z-score was 1.05 in assay [2], -2.89 (inactive) in assay [3], 0.764 (inactive) in assay [4] and 0.554 (inactive) in assay [5].
As for `CCCCC(=C=CC[C@H](O)c1cccc(OCCO)c1)C[C@H](O)COCc1ccccc1`, the composite z-score in assay [1] was 1.4 (inactive); in the assay with XIP peptide (Xip251-270) it was 0.752. The z-score in assay [2] was -1.88; in assay [3], -4.78 (inactive); in assay [4] it was -0.0835 (inactive); in assay [5] it was 0.0554 (inactive).
Consider `Cc1ccc(S[C@]2(C(=O)NCc3ccccc3)CC(=O)N(C3Cc4ccccc4C3)[C@@H]2c2ccc(CO)cc2I)cc1`, for which the values for the composite z-score (in assay [1]; in the assay on XIP peptide (Xip251-270)) were 1.77 (inactive) and 0.23, respectively. The z-score was 0.237 in assay [2], -1.78 (inactive) in assay [3], -0.424 (inactive) in assay [4] and -0.164 (inactive) in assay [5].
With `C=C(/C(=C/C[C@@H](OC(=O)c1ccncc1)c1cccc(OCCO)c1)c1cc(C(=O)OC)ccc1OC)C(C)C`, the figures for the composite z-score (in assay [1]; in the assay on XIP peptide (Xip251-270)) were 0.577 (inactive) and 0.723, respectively. The z-score was -3.13 in assay [2], -3.8 (inactive) in assay [3], -0.185 (inactive) in assay [4] and -0.235 (inactive) in assay [5].
Turning to `COCCOC(=O)N1C(=O)[C@@]2(c3ccccc31)[C@H](c1ccc(OCCO)cc1)N1[C@H](c3ccccc3)[C@H](c3ccccc3)OC(=O)[C@H]1[C@@H]2C(=O)NC[C@H](O)c1ccccc1`, the results for the composite z-score (in assay [1]; in the assay with XIP peptide (Xip251-270)) were 0.103 (inactive) and 0.808, respectively. Moreover, the z-score in assay [2] was -1.64; in assay [3], -4.23 (inactive); in assay [4], 0.228 (inactive); in assay [5], 0.726 (inactive).
Turning to `CCOC(=O)C1=CCC(c2cccc(Cl)c2)O1` (configuration not stated), the composite z-score is 1.62 (inactive) in assay [1] and 0.183 in the assay with XIP peptide (Xip251-270). The z-score was -1.25 in assay [2], -0.834 (inactive) in assay [3], 0.296 (inactive) in assay [4] and -0.0984 (inactive) in assay [5].
Consider `[N-]=[N+]=NCc1ccccc1C[C@]1(C(=O)NCCN2CCOCC2)COC(c2ccc(OCCCO)cc2)=N1`, for which the composite z-score was 0.0364 (inactive) in assay [1] and 0.258 in the assay on XIP peptide (Xip251-270). The z-score is -2.09 in assay [2], -4.71 (inactive) in assay [3], -0.327 (inactive) in assay [4] and -0.625 (inactive) in assay [5].
On to `OCCCC1=CC(c2cccs2)N(Cc2cccc(OC(F)(F)F)c2)CC1` (configuration not stated), for which the results for the composite z-score (in assay [1]; in the assay with XIP peptide (Xip251-270)) were -0.512 (inactive) and 0.754, respectively. Besides, the z-score is -0.717 in assay [2], -2.9 (inactive) in assay [3], 0.439 (inactive) in assay [4] and 0.513 (inactive) in assay [5].
On to `CN1C(=O)C2C=CC(C(O)COCc3ccccc3)N(Nc3ccccc3)C2C1=O` (configuration not stated), for which the composite z-score is -0.184 (inactive) in assay [1] and 0.311 in the assay with XIP peptide (Xip251-270). For the same compound, the z-score in assay [2] is 0.872; in assay [3], -2.91 (inactive); in assay [4], 0.466 (inactive); in assay [5], 0.764 (inactive).
As to `C#CCOC(=O)N[C@H](C=CCCCC)c1ccccc1`, the results for the composite z-score (in assay [1]; in the assay on XIP peptide (Xip251-270)) were 0.0811 (inactive) and -0.632, respectively. Also, the z-score in assay [2] was -0.817; in assay [3] it was -3.62 (inactive); in assay [4], 0.163 (inactive); in assay [5], 0.195 (inactive).
Turning to `COC(=O)[C@]1(Cc2ccccc2N=[N+]=[N-])N=C(c2ccc(OCCCO)cc2)O[C@@H]1c1ccccc1`, the composite z-score in assay [1] is 0.857 (inactive); with XIP peptide (Xip251-270) it was 0.797. For the same compound, the z-score is -1.44 in assay [2], -2.09 (inactive) in assay [3], -0.88 (inactive) in assay [4] and -1.26 (inactive) in assay [5].
On to `C=CCC(OC(C)=O)[C@@H]1[C@@H](N(Cc2ccc(-c3ccccc3)cc2)C(=O)Cc2ccc(OC)cc2)c2cc(OCCCO)ccc2N1C(=O)c1ccc(-c2ccccc2)cc1` (some centres not stated), for which the composite z-score in assay [1] was -0.0622 (inactive); in the assay on XIP peptide (Xip251-270), -0.698. Moreover, the z-score in assay [2] is -2.91; in assay [3], -1.52 (inactive); in assay [4], -0.244 (inactive); in assay [5] it was 0.158 (inactive).
